# Experimental data from publication PMC4552634, “A New Set of Chemical Starting Points with Plasmodium falciparum Transmission-Blocking Potential for Antimalarial Drug Discovery” (PLoS ONE, 2015).
# Like-named read-outs stand apart in the source and are kept apart here. Hit rate of the full screen: of about 13,000 compounds, about 3,200 (25%) showed an effect of 50% or more. The list shows a part of the results.
# System: P. falciparum stage V gametocytes
# Parameters: BacTiter-Glo ATP luminescence viability of purified stage V gametocytes in 384-well plates, per cent inhibition versus DMSO
# Conditions: 48 h, 5 µM, inhibitor
SMILES,% Inhibition [%],% Inhibition (% Inhibition) [%]
CCN1CCC(NCc2ccc(-c3ccc(Cl)s3)cc2)CC1 [TCMDC-141263],93.74,–
CC(C)c1cc2c(cc1O)C(Cc1ccccc1Cl)N(C)CC2 (stereo not drawn) [TCMDC-137322],-86.96,–
COC(=O)COc1cc(C(=O)NCCCCN2CCC(c3ccc4c(c3OC)CCCC4)CC2)ccc1-c1ccc(Cl)cc1 [TCMDC-134372],38.74,–
CC(C)(C)c1cc(C(=O)Nc2cccnc2)cc(C(=O)Nc2cccnc2)c1 [TCMDC-125788],-16.11,–
CC(=O)Nc1ccc(C(=O)Nc2cccc(-c3cccc(-c4nc5ccc(C(F)(F)F)cc5[nH]4)c3)c2)cn1 [TCMDC-136828],75.79,–
COc1ccc2nc(C)cc(Nc3ccc(Oc4ccc(Cl)cc4)c(Cl)c3)c2c1 [TCMDC-123477],-13.35,–
CN1CCN(CC(=O)Nc2cccc(-c3ccc(-c4nc5cc(C(F)(F)F)ccc5[nH]4)s3)c2)CC1 [TCMDC-136977],-5.014,–
N=c1c(C(=O)NCc2ccccc2)cc2c(=O)n3ccccc3nc2n1CCc1ccccc1 [TCMDC-124378],0.2894,–
CCN1CCN(CCNc2c3ccccc3nc3ccccc23)CC1.Cl [TCMDC-137545],85.19,–
COc1cc2nc(N3CCN(c4cc(C)ccc4C)CC3)nc(N)c2cc1OC [TCMDC-125298],-12.09,–
O=C(NCCCCCN1CCC(c2c[nH]c3ccccc23)CC1)Nc1cccc(Cl)c1 [TCMDC-139167],82.38,–
Cc1nc(-c2ccc(C#N)cc2)sc1C(=O)NCCCCN1CCC(c2ccc3c(c2OCCO)CCCC3)CC1 [TCMDC-138879],11.85,–
CC(=O)Nc1nc(C(=O)Nc2ccc(-c3ccc(-c4nc5ccccc5[nH]4)cc3)cc2)cs1 [TCMDC-137128],-5.634,–
Cc1ccccc1C1CCN(c2ncc(C(=O)NC3CC3)cc2Cl)CC1 [TCMDC-134609],14.1,–
O=C(NC1CCC(CN2CCC(c3c[nH]c4ccccc34)CC2)CC1)c1cc2ccccc2s1 (stereo not shown) [TCMDC-139722],–,56.81
O=C(NC1CCC(CN2CCC(c3c[nH]c4ccccc34)CC2)CC1)c1cc2ccccc2s1 (stereo not shown) [TCMDC-139710],–,-31.58
COc1cccc(CNC(=O)NC2CCN(c3ccnc(Nc4ccc(F)cc4)n3)C2)c1 (stereo not shown) [TCMDC-133604],-32.96,–
O=C(NC1CCN(Cc2ccccc2)CC1)c1ccc(CNC2CCN(Cc3ccccc3)CC2)cc1 [TCMDC-140787],27.85,–
COc1cccc(CN2CCCC(CCC(=O)Nc3ccc(C(F)(F)F)cc3)C2)c1O (stereo not drawn) [TCMDC-124616],-32.93,–
CC(C)Oc1ccc2ccccc2c1CNCCCCCCNCc1c(OC(C)C)ccc2ccccc12 [TCMDC-137965],107.1,–
O=C(c1cc(-c2cccs2)[nH]n1)N1CCN(S(=O)(=O)c2ccc(Br)cc2)CC1 [TCMDC-124703],15.64,–
OC(CNCc1cccc(Oc2ccc(Cl)cc2)c1)c1cc(C(F)(F)F)cc(C(F)(F)F)c1 (stereo not shown) [TCMDC-140302],49.58,–
Cc1ccc2cc(NC(=O)CCCCCCCON3C(N)=NC(N)=NC34CCCCC4)ccc2n1 [TCMDC-140377],0.7997,–

SMILES,% Inhibition [%],% Inhibition (% Inhibition) [%]
N#Cc1ccc(C=CC(=O)NC2CCC(CCN3CCc4ccc(-c5cnccn5)cc4CC3)CC2)cc1 (stereo not shown) [TCMDC-140327],-34.09,–
O=C(N[C@H]1CCN(Cc2ccc(OCCN3CCNCC3)c(Br)c2)C1)c1ccc(Cl)c(Cl)c1 [TCMDC-140284],61.32,–
CC[C@H](C)CNC(=O)c1cncc(-c2ccc(CNCCOc3ccccc3)cc2)c1 [TCMDC-134239],-0.3321,–
Cn1nc(C(F)(F)F)cc1-c1ccc(C(=O)NC2CCC(CN3CCC(c4c[nH]c5ccccc45)CC3)CC2)s1 (stereo not shown) [TCMDC-140355],118.2,–
Cc1nnc2c(NC(=O)NC3CCCC3)cc3cc(-c4ccc(CN(C)C)cc4)ccc3n12 [TCMDC-136487],88.82,–
FC(F)(F)c1cccnc1N1CCC(Nc2nc3ccc(Cl)cc3[nH]2)CC1 [TCMDC-135644],-32.98,–
Fc1cccc(COc2ccc(Nc3ncnc4ccc(C#C[C@H]5CCCN5)cc34)cc2Cl)c1 [TCMDC-135437],-6.979,–
Cc1ccc(NC(=O)c2ccc(Cl)cc2)cc1-c1ccc(C(=O)Nc2ccncc2)cc1 [TCMDC-133698],-1.939,–
O=C(Nc1ccc(CN2CCN(S(=O)(=O)c3ccc(Cl)s3)CC2)cc1)c1cccs1 [TCMDC-136320],18.17,–
Cc1ccc2nc3ccccc3c(NCCN3CCN(C)CC3)c2c1 [TCMDC-138018],95.43,–
CC(C)(C)SC1SC(SC(C)(C)C)C(OC(=O)c2ccccc2)C(OC(=O)c2ccccc2)C1OC(=O)c1ccccc1 (stereo not shown) [TCMDC-131948],-26.61,–
c1ccc(-c2nnc(-c3ccccn3)nc2NC2CCCCC2)cc1 [TCMDC-123764],29.34,–
O=C(O)c1ccc(OCOCOc2ccc(C(=O)O)c(O)c2)cc1O [TCMDC-131764],13.72,–
Cc1cccc2[nH]c(-c3cccc(-c4cccc(NC(=O)CN5CCN(C)CC5)c4)c3)nc12 [TCMDC-136982],18.86,–
CC(Cc1ccc(-c2nc3ccccc3[nH]2)cc1)NCC(O)c1cccc(C(F)(F)F)c1 (stereo not shown) [TCMDC-131524],-16.53,–
COc1ccc2nccc(N3CCC(NCCNCc4ccc5c(n4)NC(=O)CS5)C3)c2n1 (stereo not shown) [TCMDC-134649],67.81,–
c1ccc(CN2CCc3cc4nccc(N5CCNCC5)c4cc32)cc1 [TCMDC-140118],-20.01,–
NC(N)=NCCCN(Cc1ccccc1)c1ccccc1 [TCMDC-131836],40.87,–
O=C(NCC1CN(Cc2ccc(N3CCCC3)o2)CCCO1)c1ccc2c(c1)OCO2 (stereo not shown) [TCMDC-134852],-25.48,–
COc1cc2nc(N3CCC(CNC(=O)c4cc(Br)c(Br)s4)CC3)nc(N)c2cc1OC.O=C(O)C(F)(F)F [TCMDC-138213],-9.659,–
N#Cc1ccc(NC(=NCc2cccnc2)Nc2ccc(-c3ccccc3)cc2)c(O)c1 [TCMDC-140208],-10.63,–
CC(C)(C)c1ccc(NC(=O)c2ccc(CN3CCCN(Cc4cccc(F)c4)CC3)cc2)cc1 [TCMDC-136431],-15.47,–
COCCNCc1ncsc1-c1ccc2c(Nc3ccc(Oc4ccccc4)cc3)ccnc2c1 [TCMDC-138440],7.654,–
